Our source for the Potency values is PubChem BioAssay (NCATS).

What all share (assay): qHTS profiling for inhibitors of Plasmodium falciparum proliferation (AID 504749); note: nearly all actives have a fitted effect of over 60% in size
Settings in all cases: P. falciparum in erythrocytes, SYBR Green DNA, 72 h; series mostly up to 28.7 µM

Experiment [1] relates to CP185. In short, it runs like this:
(§1)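 SYBR Green fluorescence (ex 485 nm, em 535 nm) reports parasite DNA after 72 h compound exposure of infected red cells at 0.3% parasitemia, 2.5% hematocrit; signal normalized to 0.29 uM artemisinin and vehicle wells.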

In experiment [2] the test system is CP191. In short, it runs like this: as §1
Experiment [3] concerns CP192. An outline of the steps:
as §1

Experiment [4] deals with CP194. In short, it runs like this:
as §1

The subject of experiment [5] is CP201. In short, it runs like this:
as §1

In experiment [6] the test system is CP211. An outline of the steps:
as §1

The test system of experiment [7] is CP215. An outline of the steps: as §1
Experiment [8] concerns CP217. In short, it runs like this: as §1
For experiment [9], the system named is CP237. An outline of the steps:
as §1

Experiment [10] has as its system CP238. An outline of the steps:
as §1

The subject of experiment [11] is CP247. An outline of the steps:
as §1

Experiment [12] concerns CP250. An outline of the steps: as §1
In experiment [13] the test system is CP252. In short, it runs like this:
as §1

For experiment [14], the system named is CP256. An outline of the steps:
as §1

For experiment [15], the system named is CP260. An outline of the steps:
as §1

Experiment [16] relates to CP262. In short, it runs like this:
as §1

Experiment [17] deals with CP265. In short, it runs like this: as §1
In experiment [18] the test system is CP268. In short, it runs like this: as §1
Experiment [19] has as its system CP203. In short, it runs like this: as §1
In experiment [20] the test system is CP266. An outline of the steps:
as §1

Results filed as inconclusive are left out. Active and inactive are the calls of the source. Calls come from the whole dose curve; as a rule, active = well fitted inhibition curve with a large enough effect; inconclusive = small, poorly fitted or top-dose-only effect; inactive = flat fitted curve, though single readings scatter.
Potency is the fitted concentration of half-maximal effect.

`CC1=C(/C=C/C(C)=C/C=C/C(C)=C/C=C/C=C(C)/C=C/C=C(C)/C=C/C2=C(C)CCCC2(C)C)C(C)(C)CCC1`: the Potency result in [1], in experiment [2], in experiment [3], in experiment [4], in experiment [5] and in experiment [6] was “inactive” throughout. Besides, the Potency result in experiment [7], in experiment [8], in experiment [9], in experiment [10], in [11] and in experiment [12] was “inactive” in each case. In addition, the Potency result in experiment [13], in experiment [14], in experiment [15], in experiment [16], in experiment [17] and in experiment [18] was “inactive” in each case.
Regarding `O=S(=O)(O)O`, the Potency result in experiment [1], in experiment [2], in experiment [3], in experiment [4], in [5] and in experiment [6] was “inactive” in each case. In addition, the Potency result in experiment [8], in experiment [9], in experiment [10], in [11], in experiment [12] and in experiment [13] was “inactive” throughout. Moreover, the Potency result in experiment [14], in experiment [15], in experiment [16], in [17] and in experiment [18] was “inactive” throughout.
Take `C=C1C(=CC=C2CCC[C@@]3(C)[C@@H]2CC[C@H]3[C@H](C)CCCC(C)C)C[C@@H](O)C[C@@H]1O`: the Potency in experiment [2] and in experiment [17] was 11.2 µM (active) throughout. Also, the Potency result in experiment [3], in experiment [4], in experiment [5], in experiment [19], in experiment [6] and in [7] was “inactive” each time. The Potency entry in experiment [16], in experiment [20] and in experiment [18] was “inactive” throughout.
`O=C(O)c1cc(O)c2c(c1)[O][Bi][O]2`: the Potency result in experiment [1], in experiment [2], in [3], in experiment [4], in [5] and in experiment [6] was “inactive” in each case. In addition, the Potency entry in experiment [8], in [9], in experiment [10], in experiment [11], in experiment [12] and in experiment [13] was “inactive” throughout. The Potency result in [14], in [15], in experiment [16], in [17] and in [18] was “inactive” each time.
With `CC(=O)Oc1cc(C)c(OC(C)=O)c2ccccc12`, the Potency in experiment [3] was 10.7 µM (active); in experiment [12], 7.94 µM (active); in experiment [14], 10 µM (active); in [16], 13.5 µM (active).
For `COC(=O)[C@H]1[C@H]2CC3c4[nH]c5ccccc5c4CCN3C[C@@H]2CC[C@@H]1O` (some centres undefined), the Potency result in experiment [1], in experiment [2], in experiment [8], in experiment [9], in experiment [10] and in [11] was “inactive” throughout. Also, the Potency entry in experiment [12], in experiment [13], in experiment [14], in experiment [15] and in experiment [17] was “inactive” each time.
In the case of `O=C(Nc1ccc(Br)cc1)c1cc(Br)c(Br)s1`, the Potency in experiment [19] was 16.9 µM (active); in experiment [18], 12 µM (active). Moreover, the Potency result in experiment [12] and in experiment [16] was “inactive” each time.
As to `CC(Cc1ccc(O)c(O)c1)C(C)Cc1ccc(O)c(O)c1` (centres undefined), the Potency result in experiment [1], in experiment [2], in experiment [3], in experiment [4], in experiment [5] and in [6] was “inactive” each time. For the same compound, the Potency result in experiment [8], in experiment [10], in experiment [11], in experiment [12], in experiment [13] and in experiment [14] was “inactive” in each case. In addition, the Potency result in experiment [15], in experiment [16], in experiment [17] and in experiment [20] was “inactive” in each case.
With `O=C1CSC2(CCN(CCCN3c4ccccc4Sc4ccc(Cl)cc43)CC2)N1`, the Potency entry in [1], in experiment [10], in experiment [12], in experiment [14] and in [16] was “inactive” throughout.
Regarding `CC(C)N=c1cc2n(-c3ccc(Cl)cc3)c3ccccc3nc-2cc1Nc1ccc(Cl)cc1`, the Potency result in [1], in experiment [2], in experiment [4], in experiment [5], in [6] and in experiment [7] was “inactive” throughout. Further, the Potency result in experiment [8], in experiment [10], in experiment [11], in experiment [12], in experiment [13] and in experiment [14] was “inactive” in each case. The Potency entry in experiment [16], in [17] and in [18] was “inactive” in each case.
For `CC[C@@]1(O)C(=O)OCc2c1cc1n(c2=O)Cc2cc3c([N+](=O)[O-])cccc3nc2-1`, the Potency in experiment [1] was 8.91 µM (active); in experiment [2], 11.2 µM (active); in experiment [4], 12 µM (active); in [7], 13.5 µM (active); in experiment [8], 10 µM (active); in experiment [9], 3.98 µM (active). Also, the Potency was 8.91 µM (active) in experiment [10]; 11.2 µM (active) in experiment [11]; 12.6 µM (active) in experiment [12]; 11.2 µM (active) in [14]; 3.55 µM (active) in [15]; 7.94 µM (active) in experiment [17].
As to `CCOC(=O)C1=C(C)NC(C)=C(C(=O)OCC)C1c1ccccc1C=CC(=O)OC(C)(C)C`, the Potency in experiment [1] is 11.2 µM (active); in experiment [2], 8.91 µM (active); in experiment [3], 12 µM (active); in experiment [4], 15.1 µM (active); in [6], 15.1 µM (active); in experiment [7] it was 16.9 µM (active). In addition, the Potency in experiment [8] is 10 µM (active); in [9] it was 8.91 µM (active); in experiment [10], 10 µM (active); in experiment [13] it was 10 µM (active); in experiment [16], 12 µM (active); in experiment [17], 10 µM (active). The Potency result in experiment [14] was “inactive”.
On to `CCOC(=O)C1=CC2(CC)CCCN3CCc4c(n1c1ccccc41)C32` (centres undefined), for which the Potency in experiment [1] is 8.91 µM (active); in experiment [2], 8.91 µM (active); in [8], 11.2 µM (active); in experiment [10], 8.91 µM (active); in experiment [13], 11.2 µM (active); in experiment [14], 6.31 µM (active). Also, the Potency in [17] is 11.2 µM (active).
Consider `CCCCC(C)(O)C/C=C/[C@H]1[C@H](O)CC(=O)[C@@H]1CCCCCCC(=O)OC` (some centres undefined), for which the Potency entry in [1], in [2], in experiment [3], in [4], in experiment [5] and in experiment [6] was “inactive” throughout. Moreover, the Potency entry in experiment [8], in [9], in experiment [10], in experiment [11], in experiment [12] and in experiment [13] was “inactive” in each case. Also, the Potency entry in experiment [14], in [15], in experiment [16], in [17], in experiment [20] and in experiment [18] was “inactive” in each case.
Consider `IC(I)I`, for which the Potency entry in experiment [1], in experiment [2], in experiment [4], in [5], in experiment [19] and in experiment [6] was “inactive” each time. The Potency entry in [8], in [9], in experiment [10], in [11], in experiment [12] and in experiment [13] was “inactive” each time. Also, the Potency result in [14], in [15], in experiment [16], in [17], in experiment [20] and in experiment [18] was “inactive” throughout.
With `COC(=O)CCC(=O)CN`, the Potency result in experiment [1], in [2], in experiment [3], in experiment [5], in experiment [19] and in [6] was “inactive” in each case. The Potency entry in experiment [7], in experiment [8], in [9], in experiment [10], in experiment [11] and in experiment [12] was “inactive” in each case. Besides, the Potency result in experiment [13], in experiment [14], in experiment [15], in experiment [16], in experiment [17] and in experiment [18] was “inactive” throughout.
